Shown are actives, neighbours in structure and some others; about 6.7% of the full set was active somewhere.
PINK1 expr mod: A Quantitative High throughput Screen to Identify Chemical Modulators of PINK1 Expression; PINK1 immunofluorescence, high-content cytometry, 24 h; Potency, µM (titrated, usually from 76.6 µM), without a hit: at the highest dose activation (PINK1 increase), hits mostly activators; 0.2% of 410,000 active; AID 624263, 2012; active = well fitted activation curve with a large enough effect; inconclusive = small, poorly fitted or top-dose-only effect; cell line not stated here; also: % of control where 0% means no effect; nearly all actives have a fitted effect of over 65% in size
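Stable cell line, 250 cells/well, 12 h attachment; compounds pinned at 5 concentrations, 24 h; CCCP control. Fixed with nuclear dye, primary antibodies 12 h at 10 degrees C, secondary plus cell stain; laser-scanning cytometer read.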
SW480 rereplic: A quantitative high throughput screen for small molecules that induce DNA re-replication in SW480 colon adenocarcinoma cells; 1.8% of 340,000 active; SW480 DNA re-replication, Hoechst DNA content imaging, 48 h; Potency, µM (titrated, usually from 46.1 µM), for the others: top-dose re-replication activation, most hits filed as activators; also: % of control where 0% means no effect; nearly all actives have a fitted effect of over 55% in size
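Readout is total intensity of Hoechst-stained nuclei, excited at 405 nm and collected at 500-530 nm. Compound treatment lasted 48 hr at 37 C in 5% CO2 before staining.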
KB-V1 MDR tox: qHTS assay for MDR1-selective chemotherapeutics: Primary screen using the drug-selected MDR subline cells KB-V1. 3.4% of 400,000 active. Potency, µM (doses to about 46.1 µM), hits mostly cytotoxic. KB-V1 MDR cells viability, CellTiter-Glo, 72 h; also: % is scaled to controls: 0 for no effect and ±100 for the full control effect; nearly all actives have a fitted effect of over 60% in size
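KB-V1 MDR subline cells in DMEM (phenol-red free, 10% FBS) exposed to compounds in qHTS concentration series for 72 h at 37 degrees C. Viability read by CellTiter-Glo luminescence; concentration-effect curves fitted after normalization and correction.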
MCF10A rerep: A quantitative high throughput screen for small molecules that induce DNA re-replication in MCF 10a normal breast cells | Potency, µM (top dose mostly 46.1 µM), without a hit: at the highest dose activity, positive = re-replication, usual class: activators | MCF 10A DNA re-replication, Hoechst nuclear intensity, 48 h | 2.9% of 350,000 active; also: % of control where 0% means no effect; nearly all actives have a fitted effect of over 50% in size
KB-3-1 cytotox: qHTS assay for MDR1-selective chemotherapeutics: Primary screen using the parental adenocarcinoma cell KB-3-1; KB-3-1 viability, CellTiter-Glo ATP luminescence, 72 h; Potency, µM (doses to about 46.1 µM), hits mostly cytotoxic; 1.4% of 400,000 active; AID 1347075, 2019; also: % is scaled to controls: 0 for no effect and ±100 for the full control effect; nearly all actives have a fitted effect of over 60% in size
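Multi-concentration cytotoxicity screen in KB-3-1 cells grown in DMEM lacking phenol red with 10% FBS. After 72 h at 37 °C with compound, ATP-dependent luminescence was recorded.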
* hit, by the source's call; i = inactive; u = inconclusive; x = no result given; ! = a repeat was not active; [ ] = remark or other dose. Unless noted, calls follow the shape of the dose curve; as a rule, active = well fitted curve in the direction sought with a large enough effect; inconclusive = small, poorly fitted or top-dose-only effect, or another doubt; inactive = no such curve, though single readings can be large; an effect the other way counts as inactive or inconclusive. Potency is read from the fitted curve at half-maximal effect.

SMILES | PINK1 expr mod | SW480 rereplic | KB-V1 MDR tox | MCF10A rerep | KB-3-1 cytotox
Cc1ccc(-c2cn3c(n2)sc2cc(C(=O)NCCCN4CCCCC4)ccc23)cc1 | 1% | x | u | x | u
COc1ccc2[nH]c3c(=O)n(/N=C/[C@H]4C(C)C=C(C)CC4C)c(=O)[nH]c3c2c1 (stereo partly drawn) | -1% | 18µM* | i | 12µM* | u
Cn1c(N)cc(=O)n(Cc2ccccc2)c1=O | 1% | -6%[9.22 µM] | i | -11% | i
CC(C)Nc1cccc(S(=O)(=O)N2CCCN(S(=O)(=O)c3ccc4c(c3)OCCO4)CC2)c1 | x | x | i | x | i
CN(C)c1ncc2nc(-c3ccc(F)cc3)c(=O)n(C[C@H]3CCCO3)c2n1 | 1% | x | x | x | x
CCOC(=O)Cn1c(=NC(=O)c2ccc([N+](=O)[O-])s2)sc2ccccc21 | 25µM* | u | u | 3.7µM* | 4.6µM*
O=C1NC(=Nc2ccccc2)S/C1=C\c1cccn1-c1ccccc1 | 5% | 6.5µM* | 4.6µM* | 6.5µM* | 5.2µM*
CC(O)CN1CCN(C(=O)CN2C(=O)NC(c3ccccc3)(c3ccccc3)C2=O)CC1 (stereo not drawn) | 1% | 5% | u | 5% | i
Cn1c(=O)[nH]c(=O)c2c1nc(N1CCCCC1)n2CCSc1nc2ccccc2o1 | 0% | -3% | i | 14% | i
COc1ccc(-n2nc3ccc(N)cc3n2)cc1 | 0% | x | i | x | i
CCC(=O)/C=C1\Sc2ccc(OC)cc2N1CC | -2%[38.3 µM] | -4% | 15µM* | 23% | u
O=C1C=C(N2CCOCC2)c2cccc3cccc1c23 | 1% | x | u | x | i
O=S(=O)(Nc1ccc2oc(-c3ccccc3)nc2c1)c1ccccc1 | -3%[38.3 µM] | u | i | 21µM* | i
COc1cc(Nc2nc(SCC#N)nc3ccccc23)cc(OC)c1OC | -4%[38.3 µM] | -6% | 21µM* | -5% | i
Cc1ccc(-n2sc3ccccc3c2=O)cc1S(=O)(=O)N1CCCCC1 | 2% | u | u | 16µM* | u
O=c1c2c([nH]c3ccc(Br)cc13)CCCC2 | 0% | -7% | i | 22% | i
COc1cccc(CC(NC(C)=O)C(=O)NC2CCN(c3c(Cc4ccccc4)c(C)nc4ncnn34)CC2)c1 (stereo not drawn) | 2% | 23µM*! | i | u | u
CN(C)c1ccc(C=c2c3ccccc3n3c2cc(-c2ccccc2)[n+]3C)cc1 | -4% | u | 16µM* | -9% | u
COc1cc(-c2cc(C(=O)Nc3cccc(C(C)=O)c3)c3ccccc3n2)cc(OC)c1OC | 4% | 2% | 21µM* | u | u
CC(C)C1CC(CCNCc2ccc(N(C)C)cc2)(c2ccccc2)CCO1 (stereo not drawn) | -5% | 23% | u | u | 21µM*
CCCCCn1c(=NC(C)=O)c(C#N)cc2c(=O)n3ccccc3nc21 | -2% | u | i | u | i
O=C(N/N=C/c1ccc(O)cc1)c1[nH]c2ccc(Br)cc2c1-c1ccccc1 | 3% | 7.3µM* | i | u | 7.3µM*
CSC1(SC2=NCCN2)SC2(NCCN2)S1 | -2% | u | u | 3.7µM* | u
N#C/C(C(=O)NCc1ccco1)=C1/SC=C(c2ccccc2)N1c1ccccc1 | 12% | 29µM* | i | u | i
O=C(COc1ccc([N+](=O)[O-])cc1Cl)NCCc1ccccc1 | 4% | 18% | 21µM* | -4% | i
SMILES | PINK1 expr mod | SW480 rereplic | KB-V1 MDR tox | MCF10A rerep | KB-3-1 cytotox
CCc1cc2c(=O)nc3n(c2s1)Cc1ccccc1/C3=C(/O)c1cccc([N+](=O)[O-])c1 | 2%[38.3 µM] | 1% | i | u | i
COC(=O)c1c(NC(=O)c2ccccc2)sc(Cc2ccccc2)c1C | 2% | 10% | 13µM* | u | i
O=C(Nc1c(F)c(F)c(F)c(F)c1F)NC1CCCCC1 | -1%[38.3 µM] | 4% | 16µM* | 2% | i
COc1ccc2c(c1)CC/C(=C/c1ccncc1)C2=O | -1% | u | u | u | u
CCCC[C@H]1COCCS(=O)(=O)N1Cc1ccc(C)cc1 | 1% | -5% | 16µM* | -1% | 16µM*
CN1C(=O)/C(=C/c2ccccc2F)Sc2ccc(C(=O)N3CCCC3)cc21 | 1% | 1% | i | 20% | i
CC(NC(=O)C(C)N1CCN(S(=O)(=O)c2ccccc2)CC1)c1ccccc1 (stereo not drawn) | 0% | 1% | 15µM* | 0% | i
COc1ccc(C)cc1S(=O)(=O)N(C)CC(=O)NC1CCCC1 | 2% | u | 12µM* | 2% | i
O=c1ccc2ccc(O[C@@H]3O[C@H](CO)[C@@H](O)[C@H](O)[C@H]3O)c(O)c2o1 | 3% | -53% | u | 7% | i
Cc1cc(/C=C/C#N)cc(C)c1Nc1nc(Nc2ccc3n[nH]nc3c2)c2[nH]cnc2n1 | x | x | i | x | i
CC1CCN(S(=O)(=O)c2ccc3c(c2)N(CC(=O)N2CCN(c4ccccc4)CC2)C(=O)CO3)CC1 | 1% | x | u | x | u
COc1ccc(CNC(=O)c2ccc3c(c2)N(C)C(=O)C2CCCCN32)cc1OC (stereo not drawn) | 3% | x | i | x | i
CC1=C(C(=O)N2CCCCCC2)CC(CC(=O)NCc2ccco2)C(=O)N1Cc1ccccc1 (stereo not drawn) | -1% | x | i | x | i
COc1ccc(Nc2nc(-c3c(C)nc4ncccn34)cs2)cc1 | u | u | i | 86% | i
Cc1cc(N2CCC(C)CC2)nc(NCc2ccccc2)n1 | 35µM* | 0.52µM* | i | 25% | 13µM*
CCOC(=O)C(=Cc1ccc(N(C)C)cc1)C(=O)c1ccccc1 | 3% | x | i | x | i
CN(C)S(=O)(=O)c1ccc(Nc2nc(C3CC3)nc3c2nnn3Cc2ccccc2Cl)cc1 | 4% | 9% | u | 14% | 2.9µM*
CC(=O)N1CCCC1c1nc2ccccc2n1Cc1cccc(Cl)c1 (stereo not drawn) | 0% | x | i | x | i
Cn1c(CNC(=O)CNC(=O)c2ccc(C(C)(C)C)cc2)cc(=O)n(C)c1=O | 0% | u | u | 0% | i
CCOc1nc(Nc2ccc(OC)cc2)nc(OCC)n1 | -1% | -4% | i | 1% | i
COc1ccc(C(=O)NN/C=C/C(=O)c2ccc(Br)cc2)cc1 | 5% | x | i | x | i
COCCn1c(=NC(=O)c2ccc(S(=O)(=O)N3CCCc4ccccc43)cc2)sc2cc(S(C)(=O)=O)ccc21 | 2% | u | 1.8µM* | u | i
CCC(C)[C@H](NC(=O)Nc1ccc2c(c1)OCCO2)C(=O)O (stereo partly drawn) | x | 18µM* | i | u | i
COc1ccc(NC(=O)CSc2nnc(Cc3cccn3C)n2CCc2ccccc2)cc1OC | -1%[38.3 µM] | -6% | 15µM* | 2% | i
COC(=O)c1c[nH]n2c(=O)c(Cc3ccc(F)cc3Cl)c(C)nc12 | 3%[38.3 µM] | -8% | 16µM* | 3% | i

Screens deposited in PubChem BioAssay by National Center for Advancing Translational Sciences (NCATS).
